Test results published in PubChem BioAssay (NCI).
Compounds without any hit were thinned out: in the full panel of roughly 83,000, 20% have a hit.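 Interpretation: 100, growth as untreated; towards 0, rising growth inhibition; 0, no net growth; 0 to -100, cell death. Compounds scoring below 10 were considered active.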 Unmarked numbers belong to inactive results. The source made the active and inactive calls.

How the values were obtained:
Assay in all cases: NCI-60 one-dose screen, 48 h (100 = growth as untreated, 0 = no growth, -100 = all killed)
Settings in all cases: 10 µM
NCI-H23 lung = system: NCI-H23 lung
NCI-H226 lung = system: NCI-H226 lung
NCI-H322M lung = system: NCI-H322M lung
HOP-62 NSCLC = system: HOP-62 NSCLC
NCI-H460 lung = system: NCI-H460 lung
HOP-92 NSCLC = system: HOP-92 NSCLC
NCI-H522 lung = system: NCI-H522 lung
A549/ATCC NSCLC = system: A549/ATCC NSCLC
786-0 renal = system: 786-0 renal
DU-145 prostate = system: DU-145 prostate
K-562 leukemia = system: K-562 leukemia
MALME-3M melanoma = system: MALME-3M melanoma
MDA-MB-231 breast = system: MDA-MB-231 breast
RXF 393 renal = system: RXF 393 renal
SF-268 CNS = system: SF-268 CNS
SF-295 CNS = system: SF-295 CNS
SF-539 CNS = system: SF-539 CNS
UACC-257 melanoma = system: UACC-257 melanoma
M14 melanoma = system: M14 melanoma
COLO 205 colon = system: COLO 205 colon

Compound: COc1ccccc1S(=O)(=O)Nc1ccc2c(c1)CN(C)C(=O)N2
- growth (NCI-H23 lung): 56.7%
- growth (NCI-H226 lung): 63%
- growth (NCI-H322M lung): 42.9%
- growth (HOP-62 NSCLC): 44.3%
- growth (NCI-H460 lung): 55.8%
- growth (HOP-92 NSCLC): 2.37% (active)
- growth (NCI-H522 lung): 26.1%
- growth (A549/ATCC NSCLC): 50.5%
- growth (786-0 renal): 72.7%
- growth (DU-145 prostate): 77.8%
- growth (K-562 leukemia): 28.6%
- growth (MALME-3M melanoma): 32.2%
- growth (MDA-MB-231 breast): 54.7%
- growth (RXF 393 renal): 73.3%
- growth (SF-268 CNS): 72.9%
- growth (SF-295 CNS): 5.34% (active)
- growth (SF-539 CNS): 50.1%
- growth (UACC-257 melanoma): 33.8%
- growth (M14 melanoma): 47.8%

Compound: C[C@H](NC(=O)[C@@H]1CSSC[C@@H](NC(=O)Cc2nc3ccccc3cc2O)C(=O)NCC(=O)N1C)c1ccccc1
- growth (NCI-H23 lung): 106%
- growth (NCI-H226 lung): 104%
- growth (NCI-H322M lung): 105%
- growth (HOP-62 NSCLC): 90.2%
- growth (NCI-H460 lung): 94.2%
- growth (HOP-92 NSCLC): 116%
- growth (NCI-H522 lung): 88.3%
- growth (A549/ATCC NSCLC): 90.5%
- growth (786-0 renal): 114%
- growth (DU-145 prostate): 83.3%
- growth (K-562 leukemia): 43.9%
- growth (MALME-3M melanoma): 125%
- growth (MDA-MB-231 breast): 70.8%
- growth (RXF 393 renal): 122%
- growth (SF-268 CNS): 86.6%
- growth (SF-295 CNS): 104%
- growth (SF-539 CNS): 79.3%
- growth (UACC-257 melanoma): 85.4%
- growth (M14 melanoma): 64.8%

Compound: COc1ccc(-c2csc(-c3cc(Cl)cc(Cl)c3Cl)n2)cc1
- growth (NCI-H23 lung): 91.4%
- growth (NCI-H226 lung): 88.9%
- growth (NCI-H322M lung): 98.6%
- growth (HOP-62 NSCLC): 91.1%
- growth (NCI-H460 lung): 97.9%
- growth (HOP-92 NSCLC): 85.8%
- growth (NCI-H522 lung): 81.8%
- growth (A549/ATCC NSCLC): 54.5%
- growth (786-0 renal): 111%
- growth (DU-145 prostate): 99.8%
- growth (K-562 leukemia): 83.9%
- growth (MALME-3M melanoma): 77.7%
- growth (MDA-MB-231 breast): 73.6%
- growth (SF-268 CNS): 97.1%
- growth (SF-295 CNS): 103%
- growth (SF-539 CNS): 94.8%
- growth (UACC-257 melanoma): 46.2%
- growth (M14 melanoma): 97.7%

Compound: CCN1CCN(c2nc(NNC(=O)c3cccc(OC)c3)nc(N3CCN(C(c4ccccc4)c4ccccc4)CC3)n2)CC1
- growth (NCI-H23 lung): 78.5%
- growth (NCI-H226 lung): 94.5%
- growth (NCI-H322M lung): 89.7%
- growth (HOP-62 NSCLC): 87.1%
- growth (NCI-H460 lung): -9.84% (active)
- growth (HOP-92 NSCLC): 42.8%
- growth (NCI-H522 lung): 97%
- growth (A549/ATCC NSCLC): 65.3%
- growth (786-0 renal): 72.8%
- growth (DU-145 prostate): 81.4%
- growth (K-562 leukemia): 16.5%
- growth (MALME-3M melanoma): -79.5% (active)
- growth (MDA-MB-231 breast): 71.9%
- growth (RXF 393 renal): 56.1%
- growth (SF-268 CNS): 80.9%
- growth (SF-295 CNS): 84%
- growth (SF-539 CNS): 71.6%
- growth (UACC-257 melanoma): 45.9%
- growth (M14 melanoma): -43.2% (active)

Compound: Cn1cnc([N+](=O)[O-])c1Sc1nnc(-c2ccccc2)c(-c2ccccc2)n1
- growth (NCI-H23 lung): 79.5%
- growth (NCI-H226 lung): 77.1%
- growth (NCI-H322M lung): 102%
- growth (HOP-62 NSCLC): 97.3%
- growth (NCI-H460 lung): 113%
- growth (HOP-92 NSCLC): 71.1%
- growth (NCI-H522 lung): 85.4%
- growth (A549/ATCC NSCLC): 114%
- growth (786-0 renal): 85.4%
- growth (COLO 205 colon): 90.2%
- growth (DU-145 prostate): 81.9%
- growth (K-562 leukemia): 51%
- growth (MDA-MB-231 breast): 102%
- growth (SF-268 CNS): 85.1%
- growth (SF-295 CNS): 87.7%
- growth (SF-539 CNS): 111%
- growth (UACC-257 melanoma): 79.9%
- growth (M14 melanoma): 76.9%

Compound: Cc1cn(C(=O)/C(Cl)=C(/Cl)C(=O)O)c2ccccc12
- growth (NCI-H23 lung): 96.7%
- growth (NCI-H226 lung): 97.6%
- growth (NCI-H322M lung): 128%
- growth (HOP-62 NSCLC): 88%
- growth (NCI-H460 lung): 114%
- growth (HOP-92 NSCLC): 80.4%
- growth (NCI-H522 lung): 110%
- growth (A549/ATCC NSCLC): 111%
- growth (786-0 renal): 116%
- growth (DU-145 prostate): 113%
- growth (K-562 leukemia): 97.9%
- growth (MDA-MB-231 breast): 96.3%
- growth (RXF 393 renal): 112%
- growth (SF-268 CNS): 103%
- growth (SF-295 CNS): 112%
- growth (SF-539 CNS): 111%
- growth (UACC-257 melanoma): 111%
- growth (M14 melanoma): 99.7%

Compound: COCCOC(=O)NC(=O)Nc1ccc(/C(=N/O)c2ccc(Cl)cc2)cc1
- growth (NCI-H23 lung): 29.2%
- growth (NCI-H226 lung): 33.3%
- growth (NCI-H322M lung): 30.5%
- growth (HOP-62 NSCLC): 19.2%
- growth (NCI-H460 lung): 7.81% (active)
- growth (HOP-92 NSCLC): 44.6%
- growth (NCI-H522 lung): -38.3% (active)
- growth (A549/ATCC NSCLC): 15.4%
- growth (786-0 renal): 22.3%
- growth (DU-145 prostate): 4.9% (active)
- growth (K-562 leukemia): 6.7% (active)
- growth (MALME-3M melanoma): 90%
- growth (MDA-MB-231 breast): 12.8%
- growth (RXF 393 renal): -13.1% (active)
- growth (SF-268 CNS): 43.2%
- growth (SF-295 CNS): -8.84% (active)
- growth (SF-539 CNS): 1.64% (active)
- growth (UACC-257 melanoma): 71.6%
- growth (M14 melanoma): 3.73% (active)

Compound: CCOC(=O)[C@@H]1[C@H](c2ccccc2)[C@H]([N+](=O)[O-])[C@H](c2cn(-c3ccccc3)nc2C)N1Cc1ccccc1
- growth (NCI-H23 lung): 88.6%
- growth (NCI-H226 lung): 66.6%
- growth (NCI-H322M lung): 104%
- growth (HOP-62 NSCLC): 64.2%
- growth (NCI-H460 lung): 41.9%
- growth (HOP-92 NSCLC): 69.8%
- growth (NCI-H522 lung): 80.6%
- growth (A549/ATCC NSCLC): 66.2%
- growth (786-0 renal): 74.5%
- growth (DU-145 prostate): 94.4%
- growth (K-562 leukemia): 61.4%
- growth (MALME-3M melanoma): 81%
- growth (MDA-MB-231 breast): 68.2%
- growth (RXF 393 renal): 69.9%
- growth (SF-268 CNS): 68.4%
- growth (SF-295 CNS): 81.8%
- growth (SF-539 CNS): 81.7%
- growth (UACC-257 melanoma): 64.2%
- growth (M14 melanoma): 76.5%

Compound: COc1cccc(C2(C)Nc3ccccc3-c3nc4ccccc4n32)c1 (stereo not drawn)
- growth (NCI-H23 lung): 102%
- growth (NCI-H226 lung): 102%
- growth (NCI-H322M lung): 92%
- growth (HOP-62 NSCLC): 97.7%
- growth (NCI-H460 lung): 101%
- growth (HOP-92 NSCLC): 93.4%
- growth (NCI-H522 lung): 103%
- growth (A549/ATCC NSCLC): 102%
- growth (786-0 renal): 101%
- growth (DU-145 prostate): 112%
- growth (K-562 leukemia): 100%
- growth (MALME-3M melanoma): 108%
- growth (MDA-MB-231 breast): 101%
- growth (RXF 393 renal): 111%
- growth (SF-268 CNS): 110%
- growth (SF-295 CNS): 94.6%
- growth (SF-539 CNS): 105%
- growth (UACC-257 melanoma): 110%
- growth (M14 melanoma): 102%
